D1 agonist: agonists of human D1 dopamine receptor | HEK293 T-REx D1 cells, calcium flux, agonist mode | activation, % at 2 µM | hit rate 1% among 360,000 | AID 504660; in the data active = activation above about 30%; also: 0% is about no effect
Target sequence (P21728 whole entry, looked up): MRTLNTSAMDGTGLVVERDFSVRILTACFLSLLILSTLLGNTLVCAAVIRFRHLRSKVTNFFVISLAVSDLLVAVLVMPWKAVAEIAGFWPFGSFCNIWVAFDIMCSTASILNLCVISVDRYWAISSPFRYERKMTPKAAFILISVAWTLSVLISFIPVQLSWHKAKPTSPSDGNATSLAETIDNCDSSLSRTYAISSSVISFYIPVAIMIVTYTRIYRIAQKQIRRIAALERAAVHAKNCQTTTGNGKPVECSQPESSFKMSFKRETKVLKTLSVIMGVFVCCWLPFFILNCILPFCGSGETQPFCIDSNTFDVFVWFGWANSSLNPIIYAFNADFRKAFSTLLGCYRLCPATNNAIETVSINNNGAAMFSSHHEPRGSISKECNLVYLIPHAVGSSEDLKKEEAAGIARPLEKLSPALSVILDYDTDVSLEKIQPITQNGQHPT
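Tetracycline-induced HEK293 TREx D1 cells, force-coupled to calcium signalling, were dye-loaded with a no-wash calcium kit. Compound was pin-added after a 10 s baseline. Fluorescence was read kinetically at 1 cycle/s for 180 s, with calcium rises flagged as agonism.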
D1 antag: antagonists of human D1 dopamine receptor. activity change, negative = inhibition, % at 10 µM. hit rate 3.2% among 360,000. AID 504652. HEK293 TREx D1 cells, calcium flux, dopamine EC80; stronger effect = lower value; in the data active = activity change below about -30%; also: % is scaled to controls: 0 for no effect and ±100 for the full control effect
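Calcium flux readout: force-coupled, inducible Hek293 Trex D1 line, cells induced overnight at 30 C with tetracycline, dye-loaded 30–90 min at RT. Antagonism scored against EC80 dopamine challenge given 180 s after compound.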
ERG Ets-DNA blk: blocks human ERG Ets domain binding to DNA; fluorescence polarization, His-ERG Ets domain / labelled DNA; AID 624246; hit rate 0.028% among 370,000; P11308; Potency, µM (top dose mostly 76.9 µM), without a hit: at the top dose FP activity, negative = inhibition, hits mostly inhibitors; active = well fitted inhibition curve with a large enough effect in the polarisation, with a control signal flat; inconclusive = small, poorly fitted or top-dose-only effect, or effect the other way, or a change in a side signal; inactive = no such curve, though single readings can be large or run the other way; the % refers to the polarisation;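 also: polarization taken with two DNA probes labelled with fluorescein and Texas red; potency is read from the fitted curve at half-maximal effect; % of control where 0% means no effect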
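His-tagged ERG Ets domain (1 uM in the protein solution; 300mM KCl, 50mM Tris-HCl, 1mM EDTA, 1mM DTT, pH 7.5) received compound, then a probe mix of 5 nM fluorescein-DNA and 100nM Texas-615-DNA. Fluorescence polarization was read for both dyes.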
D1 potentiator: potentiators of human D1 dopamine receptor; P21728; HEK293 TREx D1 cells, calcium flux, dopamine EC20 potentiation; potentiation, % at 10 µM; hit rate 0.036% among 360,000; AID 504651; in the data active = potentiation above about 30%; also: 0% is about no effect
D3 antag: antagonists of human D3 dopamine receptor; max response, negative = inhibition, %; hit rate 2.5% among 360,000; D3R cells, DiscoveRx beta-arrestin luminescence, antagonist mode; stronger effect = lower value; in the data active = max response below about -50%; inconclusive = no clear call, values can overlap the other calls; also: % is scaled to controls: 0 for no effect and ±100 for the full control effect
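Cells expressing the human receptor were seeded at 1500 cells/well, incubated overnight at 37 degrees C in 5% CO2, then exposed to library compounds with dopamine controls for 90 minutes at 37 degrees C before luminescent detection.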
DRD3 agonist: agonists of human D3 dopamine receptor; P35462; D3R DiscoveRx beta-arrestin cells, luminescence, 90 min; max activation, %; hit rate 0.58% among 410,000; AID 652048; in the data active = max activation above about 30%; also: 0% is about no effect
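Agonist mode: compounds and dopamine controls were applied to plated cells for 90 min at 37 degrees C after an overnight attachment at 1500 cells/well. Luminescent read-out followed 30 - 60 minutes at room temperature with DiscoveRx detection reagent.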
* = called active by the depositor; u = inconclusive; x = not tested or not shown; ! = not active in a repeat; [ ] = remark or other dose. The list is not random: actives were taken first. Their share in the collection is about 6.1%.

SMILES | D1 agonist | D1 antag | ERG Ets-DNA blk | D1 potentiator | D3 antag | DRD3 agonist
COc1ccccc1NS(=O)(=O)c1cc(NC(=O)CCC2CCCC2)ccc1N1CCOCC1 | 17 | 6 | -6% | -2 | -6 | 2
c1csc(-c2nc(CN3CCSCC3)cs2)c1 | 2 | 1 | -3% | -14 | -58* | -35
CN1C(=O)C(CC(=O)N2CCN(C(c3ccccc3)c3ccccc3)CC2)N(C)C1=O (stereo not given) | 0 | -7 | -3% | -1 | 8 | 0
CCCN1Cc2cccc(C(=O)NCCCOC(C)C)c2C1=O | 2 | -23 | 5% | -3 | -20 | -3
O=C(Nc1ccc(Cc2ccncc2)cc1)c1ccc(S(=O)(=O)N2CCCC2)cc1 | 23 | -39* | 3% | -7 | 39 | -1
Cc1cc(NC(=O)CCN2CCC(C(N)=O)CC2)ccc1Br | 4 | -4 | -1% | -2 | -21 | -5
O=C(CNC(=O)c1ccc(Br)o1)Nc1ccncc1 | 0 | -64* | 12% | -4 | 4 | 0
CCOc1ccc(Nc2ccc([N+](=O)[O-])c3nonc23)cc1 | 10 | -8 | 13% | -7 | -67* | -16
CCc1cccc(OCCCn2ccnc2)c1 | 6 | -32* | -1% | -2 | -10 | 17
OCCNCCCOc1ccc(Cl)cc1Br | 4 | -1 | -2% | -8 | -64* | -4
O=C(Nc1cccc(-n2cnnn2)c1)c1ccc(Cl)cc1Cl | 12 | -17 | 12% | -2 | -1 | -3
Cc1cc(C)c2c(N)c(C(=O)Nc3nccs3)sc2n1 | 1 | 8 | 5% | -3 | 33 | 2
O=C(CN(C(=O)c1csnn1)c1ccc(F)c(Cl)c1)NCc1ccc(F)cc1 | 3 | 8 | 5% | -5 | 0 | 7
O=C(Cc1ccccc1)Nc1ccccc1N1CCCC1 | 1 | 5 | -6% | 3 | -21 | -7
Cc1ccccc1NCC(=O)N/N=C/c1ccc([N+](=O)[O-])cc1 | 3 | -43* | -8% | 0 | -13 | -3
Cc1oc(C)c2c(=O)ccc3c(c12)OC(N)=C(C#N)C3c1ccccc1 (stereo not given) | 14 | -1 | u | -6 | -12 | -4
Cc1cccc(OCC(=O)N(Cc2cccc(Cl)c2)Cc2ccco2)c1C | 31* | -17 | -14% | -1 | x | -12
O=C(O)c1cccnc1SCc1cccc(Cl)c1 | 1 | -40*! | -13% | -13 | 5 | 5
CC(OC(=O)c1ccccc1C(=O)O)c1ccccc1 (stereo not given) | x | x | -7% | x | 7 | 0
O=C(NCc1ccc2c(c1)CCN2C(=O)c1ccccc1)Nc1cccc(C(F)(F)F)c1 | 2 | -43* | 5% | -3 | x | -25
Cc1cc(-c2ccc(C)c(S(=O)(=O)NCCCN3CCN(c4ccccc4F)CC3)c2)on1 | 10 | -67* | -3% | -22 | -68* | 4
O=C1N(CN2CCC3(CC2)OCCO3)c2ccccc2C12OCCCO2 | 5 | -11 | -6% | -6 | -13 | 13
COc1ccccc1Nc1nc(NCc2ccco2)c2ccccc2n1 | 2 | -93* | u | -20 | 10 | -11
C=C(C)CN1CCN(c2c(CCC#N)c(C)c(C#N)c3nc4ccccc4n23)CC1 | -1 | -38* | -7% | -2 | 7 | 5
CS(=O)(=O)N(CCCC(=O)N1CCCCCC1)c1cccc(Cl)c1 | 7 | -38* | -6% | 0 | 2 | -2
SMILES | D1 agonist | D1 antag | ERG Ets-DNA blk | D1 potentiator | D3 antag | DRD3 agonist
CCOC(=O)c1ccccc1OC(=O)CS(=O)c1ccccc1[N+](=O)[O-] (stereo not given) | 0 | -32* | -5% | -1 | -20 | -8
Cc1ccc(S(=O)(=O)N2CCCOC2CNC(=O)C(=O)NC2CCCC2)cc1 (stereo not given) | 3 | -7 | -2% | -2 | 14 | 6
Cc1ccccc1Cn1cc(NC(=O)c2noc3c2CC(C(C)(C)C)CC3)cn1 (stereo not given) | 3 | 25 | -5% | 1 | -21 | -3
CC(=O)c1cccc(NC(=O)Nc2cccs2)c1 | 16 | 1 | 6% | -5 | -51* | -11
OCCOc1ccc(CN2CCCC(N3CCN(c4ccc(F)cc4)CC3)C2)cc1 (stereo not given) | 0 | -43* | 1% | -5 | -21 | -2
CN1CCCN(Cc2ccc(Cl)cc2Cl)CC1 | 9 | 0 | x | -8 | -78* | -34
COc1cc(S(=O)(=O)N2CCOCC2)ccc1N | 0 | -7 | -2% | 2 | -4 | 10
CN1CCN(C(=O)c2ccc(CS(=O)Cc3ccc(Cl)cc3)o2)CC1 (stereo not given) | 3 | -34* | -14% | 0 | -9 | -5
CCOc1ccc(NS(=O)(=O)c2ccc(C(=O)N3CCCCC3)cc2)cc1 | 50* | -15 | -6% | -9 | 12 | 4
Cc1ccc(-c2noc(CCCC(=O)NCc3ccco3)n2)cc1 | 6 | -10 | -2% | -2 | x | -3
CCN(C(=O)CN1C=NS(=O)(=O)c2ccccc21)c1ccccc1 | 0 | 10 | 3% | 1 | -18 | -4
Cc1oc(-c2ccccc2F)nc1CN1CCC(C(=O)NCCc2ccccc2)CC1 | 10 | -4 | -2% | -2 | x | -8
O=C1CC(N2CCN(c3ccc(Cl)c(Cl)c3)CC2)C(=O)N1 (stereo not given) | 32* | -21 | -5% | -16 | -12 | -6
COc1ccc(C(=O)C2CCCN(Cc3cccn3-c3nccs3)C2)cc1OC (stereo not given) | 5 | -8 | 2% | -1 | -14 | -8
O=C(NCc1ccc(F)cc1)C1CCN(c2ncnc3c2nc2n3CCCCC2)CC1 | -1 | 8 | 0% | 1 | x | -12
CC(=O)N1CCN(c2ccc(NC(=O)c3ccc(Cl)cc3)cc2)CC1 | 4 | -24 | -2% | -3 | 26 | 3
Cc1ccccc1OCc1nc2ccc(S(=O)(=O)N3CCOCC3)cc2[nH]1 | 2 | -15 | 7% | -8 | -14 | 13
Cc1ccc(S(=O)(=O)N2CCOCC2)cc1NC(=O)CSc1nnnn1C1CC1 | x | x | x | x | 13 | 4
CC1(C)C2CC=C(/C=N/NC(=O)c3ccc(O)cc3)C1C2 (stereo not given) | 3 | -32* | 2% | -1 | -9 | -12
Cc1ccc(C(=O)Nc2ccc(C(=O)N3CCCCC3)cc2)o1 | 5 | 2 | -7% | -2 | u | -7
O=C(CCCN1CCC(C(O)c2ccc(F)cc2)CC1)c1ccc(F)cc1 (stereo not given) | x | x | x | x | -80* | -16
CC(=O)c1ccc(NC(=O)CSc2nnc(-c3ccncc3)n2C2CC2)cc1 | 0 | 4 | 17% | -5 | -9 | -1
O=C(c1cc2ccccc2o1)N1CCN(C/C=C/c2ccccc2)CC1 | 2 | -29 | 1% | -9 | -78* | -19
